These results are taken from PubChem BioAssay (NCATS).

The structures appear in SMILES notation. Results filed as inconclusive are left out. Active and inactive are the calls of the source. The call rests on the fitted dose curve; in most records, active means well fitted inhibition curve with a large enough effect; inconclusive means small, poorly fitted or top-dose-only effect; inactive means flat fitted curve, though single readings scatter. Numbered stars: 1 amine (or outer) side, 2 acyl side, 3 side chain; on linkers, the order of the positions; unused ones are H or OH. Bridge positions count the residues as written; N and C are the ends. Square brackets hold non-standard residues; d marks the D form. Peptide text beside a SMILES is read from it. I, II: the chains in the order shown. Actinocin(9to1) = Cc1c2oc3c(C)ccc(C(=O)[*:1])c3nc-2c(C(=O)[*:2])c(N)c1=O; NMeV = CN[C@H](C(=O)O)C(C)C; Sar = CNCC(=O)O

Common to all, as to test: qHTS profiling for inhibitors of Plasmodium falciparum proliferation (AID 504749); further: nearly all actives have a fitted effect of over 60% in size
What all share (conditions): P. falciparum in erythrocytes, SYBR Green DNA, 72 h; series mostly up to 28.7 µM
In general terms: Quantitative high-throughput screening tests each substance at several concentrations.

In one assay the test system is CP192. A digest of the protocol:
(§1)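 Parasite proliferation within erythrocytes, 72 h exposure. Endpoint: SYBR Green I fluorescence after overnight lysis at room temperature. Controls: 0.29 uM artemisinin, DMSO.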

A further assay has as its system CP194. The essentials: as §1
The subject of another assay is CP201. A digest of the protocol:
as §1

The test system of a further assay is CP203. The essentials: as §1
The next assay relates to CP211. A digest of the protocol: as §1
The subject of the next assay is CP217. The essentials: as §1
In a further assay the test system is CP237. A digest of the protocol: as §1
The next assay concerns CP238. A digest of the protocol:
as §1

Another assay relates to CP247. A digest of the protocol:
as §1

For a further assay, the system named is CP250. The essentials:
as §1

The test system of the next assay is CP252. The essentials: as §1
For the next assay, the system named is CP256. The essentials:
as §1

The subject of the next assay is CP260. The essentials:
as §1

The test system of the next assay is CP262. A digest of the protocol:
as §1

Another assay concerns CP265. The essentials: as §1
The next assay concerns CP266. A digest of the protocol:
as §1

For the next assay, the system named is CP268. A digest of the protocol:
as §1

For the next assay, the system named is CP269. The essentials: as §1
The test system of a further assay is CP286. A digest of the protocol: as §1
In another assay the test system is CP215. A digest of the protocol: as §1
Potency means the concentration at half of the fitted maximal effect.

On to `Cc1c(N(C)CS(=O)(=O)O)c(=O)n(-c2ccccc2)n1C`, for which the Potency result with CP192, in the assay with CP194, in the assay on CP201, with CP203, with CP211 and in the assay on CP217 was “inactive” throughout. For the same compound, the Potency entry with CP237, in the assay on CP238, in the assay on CP247, with CP250, in the assay on CP252 and with CP256 was “inactive” each time. In addition, the Potency entry in the assay on CP260, in the assay with CP262, in the assay on CP265, in the assay on CP266, in the assay with CP268 and in the assay on CP269 was “inactive” throughout. The Potency entry in the assay on CP286 is “inactive”.
In the case of `C[C@]12CCC(=O)C=C1CC[C@H]1[C@@H]3CC[C@](O)(C(=O)CO)[C@@]3(C)C[C@H](O)[C@@]12F`, the Potency entry with CP192, in the assay with CP194, in the assay on CP201, in the assay on CP211, in the assay with CP215 and in the assay with CP217 was “inactive” in each case. In addition, the Potency entry in the assay on CP237, in the assay with CP238, in the assay with CP247, in the assay on CP250, in the assay on CP252 and in the assay on CP256 was “inactive” throughout. Also, the Potency entry in the assay on CP260, with CP262, in the assay on CP265, in the assay on CP266, with CP268 and in the assay on CP269 was “inactive” in each case. Besides, the Potency entry in the assay on CP286 was “inactive”.
For `Nc1cc(Cl)c(NC2=NCCN2)c(Cl)c1`, the Potency entry in the assay on CP192, in the assay with CP194, in the assay with CP201, with CP211, in the assay on CP215 and with CP217 was “inactive” each time. The Potency result with CP237, with CP238, in the assay on CP247, with CP250, in the assay on CP252 and in the assay with CP256 was “inactive” in each case. The Potency result in the assay with CP260, in the assay with CP262, with CP265, with CP266, in the assay on CP268 and in the assay with CP269 was “inactive” throughout. Besides, in the assay on CP286, the Potency result is “inactive”.
Turning to `CCCCC(CC)CN=C(N)NC(N)=NCCCCCCN=C(N)NC(N)=NCC(CC)CCCC` (centres undefined), the Potency with CP192 was 3790 nM (active); in the assay with CP194, 1510 nM (active); in the assay on CP201 it was 1690 nM (active); in the assay on CP211, 1510 nM (active); with CP215 it was 1690 nM (active); in the assay with CP217 it was 3160 nM (active). Further, the Potency is 1260 nM (active) with CP237; 1000 nM (active) in the assay on CP238; 1120 nM (active) in the assay on CP247; 891 nM (active) in the assay on CP250; 1260 nM (active) in the assay on CP252; 3550 nM (active) in the assay with CP256. The Potency is 1120 nM (active) in the assay on CP260; 1070 nM (active) with CP262; 3550 nM (active) in the assay on CP265; 1690 nM (active) with CP268; 1510 nM (active) in the assay on CP269; 631 nM (active) in the assay with CP286.
Take `NCCc1ccn[nH]1`: the Potency entry with CP192, in the assay with CP194, in the assay on CP201, with CP211, in the assay with CP215 and in the assay with CP217 was “inactive” throughout. Besides, the Potency entry in the assay on CP237, with CP238, in the assay on CP247, in the assay with CP250, in the assay on CP252 and with CP256 was “inactive” throughout. Moreover, the Potency result with CP260, with CP262, in the assay on CP265, in the assay on CP266, in the assay on CP268 and in the assay with CP269 was “inactive” in each case. Also, the Potency result in the assay on CP286 was “inactive”.
With `Cc1cc(=O)n(-c2ccccc2)n1C`, the Potency entry in the assay with CP192, in the assay with CP194, in the assay on CP201, with CP211, in the assay with CP215 and with CP217 was “inactive” each time. Further, the Potency entry with CP237, with CP238, with CP247, with CP250, in the assay on CP252 and with CP256 was “inactive” throughout. Besides, the Potency entry with CP260, in the assay on CP262, in the assay with CP265, in the assay with CP266, in the assay on CP268 and in the assay on CP269 was “inactive” in each case. In the assay with CP286, the Potency entry is “inactive”.
Regarding `N[C@H](Cc1c[nH]c2ccccc12)C(=O)O`, the Potency entry with CP192, in the assay with CP194, in the assay with CP201, in the assay with CP211, in the assay with CP215 and in the assay with CP217 was “inactive” throughout. The Potency entry in the assay on CP237, with CP238, in the assay with CP247, with CP250, with CP252 and in the assay with CP256 was “inactive” throughout. The Potency result with CP260, in the assay with CP262, in the assay with CP265, with CP266, in the assay on CP268 and in the assay on CP269 was “inactive” in each case. In the assay with CP286, the Potency entry was “inactive”.
With `C[C@@H]1C(=O)NC2=Nc3cccc(Cl)c3CN21`, the Potency entry in the assay on CP192, with CP194, in the assay on CP201, in the assay with CP211, in the assay with CP215 and with CP217 was “inactive” each time. The Potency result with CP237, in the assay on CP238, in the assay with CP247, with CP250, in the assay with CP252 and with CP256 was “inactive” in each case. For the same compound, the Potency result in the assay with CP260, in the assay with CP262, with CP265, with CP266, in the assay with CP268 and in the assay on CP269 was “inactive” throughout. The Potency result in the assay with CP286 was “inactive”.
As for `O=C(Nc1ccc(Cl)c(Cl)c1)C1CC1`, the Potency result with CP192, in the assay on CP194, in the assay with CP201, in the assay on CP211, in the assay with CP215 and in the assay on CP217 was “inactive” in each case. In addition, the Potency entry in the assay on CP237, in the assay with CP238, in the assay with CP247, in the assay with CP250, with CP252 and with CP256 was “inactive” throughout. The Potency result in the assay with CP260, in the assay with CP262, in the assay on CP265, with CP266, with CP268 and in the assay with CP269 was “inactive” each time. Moreover, in the assay with CP286, the Potency result was “inactive”.
For the compound `COc1cc(OC)cc(OC)c1`, the Potency entry in the assay on CP192, with CP194, in the assay with CP201, with CP211, in the assay on CP215 and in the assay with CP217 was “inactive” in each case. Besides, the Potency entry with CP237, with CP238, in the assay with CP247, in the assay on CP250, with CP252 and with CP256 was “inactive” in each case. For the same compound, the Potency entry in the assay with CP260, in the assay with CP262, in the assay with CP265, in the assay on CP266, in the assay on CP268 and with CP269 was “inactive” in each case. Moreover, the Potency entry with CP286 is “inactive”.
Consider `NC(=NCCCCCCN=C(N)/N=C(\N)Nc1ccc(Cl)cc1)/N=C(\N)Nc1ccc(Cl)cc1`, for which the Potency in the assay with CP192 was 1690 nM (active); in the assay on CP194 it was 1510 nM (active); with CP201, 3790 nM (active); with CP211, 1510 nM (active); in the assay on CP215, 1900 nM (active); with CP217, 2000 nM (active). The Potency was 891 nM (active) in the assay with CP237; 2240 nM (active) in the assay on CP238; 2240 nM (active) in the assay on CP247; 2240 nM (active) in the assay with CP250; 2000 nM (active) in the assay with CP252; 1410 nM (active) with CP256. The Potency in the assay with CP260 is 1000 nM (active); with CP262, 1510 nM (active); in the assay on CP266 it was 3790 nM (active); in the assay on CP268, 1510 nM (active); with CP269, 1200 nM (active); in the assay with CP286 it was 398 nM (active).
On to `Cc1c2oc3c(C)ccc(C(=O)N[C@@H]4C(=O)N[C@H](C(C)C)C(=O)N5CCC[C@H]5C(=O)N(C)CC(=O)N(C)[C@@H](C(C)C)C(=O)O[C@@H]4C)c3nc-2c(C(=O)N[C@@H]2C(=O)N[C@H](C(C)C)C(=O)N3CCC[C@H]3C(=O)N(C)CC(=O)N(C)[C@@H](C(C)C)C(=O)O[C@@H]2C)c(N)c1=O` (I: T[dV]P[Sar][NMeV] / II: T[dV]P[Sar][NMeV]; ester I:1-I:C, II:1-II:C; linker I:N-II:N via Actinocin(9to1)), for which the Potency in the assay on CP192 was 6 nM (active); in the assay with CP194 it was 5.4 nM (active); in the assay on CP201, 7.6 nM (active); in the assay on CP211, 6 nM (active); in the assay with CP215, 5.4 nM (active); with CP217, 7.1 nM (active). For the same compound, the Potency with CP237 is 0.0708 nM (active); in the assay with CP238, 1.8 nM (active); in the assay on CP247, 7.1 nM (active); with CP250 it was 3.5 nM (active); in the assay with CP252 it was 5.6 nM (active); with CP256, 7.9 nM (active). Moreover, the Potency in the assay on CP260 was 3.5 nM (active); in the assay on CP262, 3.4 nM (active); with CP266, 8.5 nM (active); in the assay with CP268, 6.7 nM (active); in the assay on CP269, 6 nM (active); with CP286, 3.5 nM (active).
Take `C[C@H]1[C@H](NC(=O)/C(=N/OC(C)(C)C(=O)O)c2csc(N)n2)C(=O)N1S(=O)(=O)O` (stereo in doubt): the Potency result in the assay on CP192, in the assay on CP194, in the assay with CP201, with CP211, in the assay on CP215 and in the assay with CP217 was “inactive” in each case. For the same compound, the Potency entry in the assay with CP237, in the assay with CP238, in the assay on CP247, in the assay on CP250, in the assay on CP252 and in the assay on CP256 was “inactive” throughout. The Potency entry with CP260, with CP262, with CP265, in the assay with CP266, in the assay on CP268 and in the assay on CP269 was “inactive” throughout. In addition, the Potency result with CP286 is “inactive”.
